Experimental findings from PubChem BioAssay are described below.

The source made the active and inactive calls.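 Rule for the calls: active = differentiation response of at least 50%, scaled between solvent and reference control, from cells with both markers; inactive = the rest.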

This experiment can be described thus: promoters of myeloid differentiation in arrested cells, primary screen, cell-based, GFP/MAC1 double positive, flow cytometry, validation set (AID 588685).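 Note: compound exposure lasts four days before antibody staining and flow analysis; 0% = DMSO wells and 100% = 5 µM fulvestrant positive control.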 The settings on record: ER-HoxA9 marrow cells, hits give high values, normalized: vehicle 0, fulvestrant 100. A general note: Flow cytometry measures light scatter and fluorescence of single cells or particles in a stream.
Turning to `CCN(CC)C(=O)N1CCN(C)CC1`, the differentiation response is -13.3% (inactive).

As to `CC1(C)[C@@H](O)CC[C@]2(C)[C@H]3C(=O)C=C4[C@@H]5C[C@@](C)(C(=O)O)CC[C@]5(C)CC[C@@]4(C)[C@]3(C)CC[C@@H]12`, the differentiation response is 16.9% (inactive).

As to `O=C(Nc1ccc(Cl)cn1)Nc1ccccc1Cl`, the differentiation response was -11.9% (inactive).

Turning to `COc1c(C=O)c(CCN(C)C(=O)c2ccc(F)cc2)cc2c1OCO2`, the differentiation response was 19.6% (inactive).

As for `COc1ccc(C2C3=C(CC(C)(C)CC3=O)N(C)C3=C2C(=O)CC(C)(C)C3)cc1`, the differentiation response is 3.88% (inactive).

Consider `CC(C)(Sc1cc(C(C)(C)C)c(O)c(C(C)(C)C)c1)Sc1cc(C(C)(C)C)c(O)c(C(C)(C)C)c1`, for which the differentiation response was -17.7% (inactive).

For the molecule `CC(=O)NC(NC(=S)N1CCCCCC1)C(Cl)(Cl)Cl` (stereo not given), the differentiation response is 6.11% (inactive).

In the case of `Cc1ccc2c(CC(=O)O)coc2c1`, the differentiation response was 0.24% (inactive).

As to `COc1cccc(N2C(=O)CC(c3c[nH]c4ccccc34)C2=O)c1` (stereo not given), the differentiation response was -13.3% (inactive).

Consider `CC1(CC(=O)Nc2ccccc2)NC(=S)N(c2ccccc2)N1` (stereo not given), for which the differentiation response is -18.4% (inactive).

As to `O=c1nc2n(c3c1oc1ccccc13)Cc1ccccc1-2`, the differentiation response was -6.03% (inactive).

Consider `COC(=O)c1ccc(NC(=O)C23CCC(C)(C(=O)O2)C3(C)C)cc1` (stereo not given), for which the differentiation response was -4.99% (inactive).

`c1cnc(N2CCN(Cc3ccc4c(c3)OCO4)CC2)nc1`: the differentiation response is -13.3% (inactive).

In the case of `CCOC(=O)C1=C(N)Oc2c(c(=O)[nH]c3ccccc23)C1c1ccccc1` (stereo not given), the differentiation response is -0.8% (inactive).

With `CCOc1ccc2[nH]c3c(=O)n(CCc4ccc(OC)cc4)cnc3c2c1`, the differentiation response was 29.6% (inactive).

Take `CC(=O)OC(C)C[N+](C)(C)C` (stereo not given): the differentiation response is 6.83% (inactive).

Turning to `CNc1c2c(nn1C)CCCC2`, the differentiation response was -3.11% (inactive).

On to `O=C(CN1C(=O)/C(=C/c2cccc(Br)c2)SC1=S)Nc1cccnc1`, for which the differentiation response is 2.74% (inactive).

Regarding `N/C(Cc1ccc(Cl)cc1Cl)=N\OC(=O)c1ccc(Br)o1`, the differentiation response was 2.4% (inactive).

With `O=C(c1ccco1)N1CCCN(Cc2nc(-c3ccc4c(c3)OCO4)no2)CC1`, the differentiation response is -11.5% (inactive).

Consider `Cc1ccc2c(c1)C(O)(C1COC(C)(C)CC1=O)C(=O)N2C` (stereo not given), for which the differentiation response is 23.2% (inactive).

Turning to `CC(C)(C)C(=O)N1CCCC1C(=O)O` (stereo not given), the differentiation response is 11.8% (inactive).

As for `COc1ccc(C2NC(=O)c3ccccc3O2)c(OC)c1OC` (stereo not given), the differentiation response is -1.71% (inactive).

Regarding `CC(C(=O)O)c1cccc(C(=O)c2ccccc2)c1` (stereo not given), the differentiation response was -7.5% (inactive).

In the case of `C[N+]1(C2CCC3CCCC2C3O)CCCCC1` (stereo not given), the differentiation response is 4.15% (inactive).

Regarding `CCc1cc(=O)oc2cc3occ(-c4ccc(OC)c(F)c4)c3cc12`, the differentiation response is 10.6% (inactive).

`COC(=O)[C@H]1[C@H]2C[C@@H]3c4[nH]c5cc(OC)ccc5c4CCN3C[C@H]2C[C@@H](OC(=O)c2ccc(N)cc2)[C@@H]1OC`: the differentiation response was 0.24% (inactive).

For the molecule `O=C(CN1CCN(Cc2ccccc2)CC1)N1CCCc2c1c(=O)oc1ccc(O)cc21`, the differentiation response is 8.19% (inactive).

`CCOc1ccc2ccccc2c1C(=O)N[C@@H]1C(=O)N2[C@@H]1SC(C)(C)[C@@H]2C(=O)O`: the differentiation response is 11% (inactive).

Turning to `COc1ccccc1N1CCN(CC(O)COc2cccc3ccccc23)CC1` (stereo not given), the differentiation response was 4.86% (inactive).

As to `C[C@]12CC[C@@H]3c4ccc(O)cc4[C@@H](O)C[C@H]3[C@@H]1CC[C@@H]2O`, the differentiation response was -3.11% (inactive).

Consider `O[C@H]1COC2C1OC[C@@H]2O` (stereo not given in full), for which the differentiation response is -4.99% (inactive).

As for `O=C(NCCO)c1ccc(Cl)c(Cl)c1`, the differentiation response was -10.4% (inactive).

For the molecule `O=C(Nc1ccc(C(=O)NC2CCCCC2)cc1)c1cccnc1`, the differentiation response is -4% (inactive).

`CC(=O)Oc1ccc(C(c2ccc(OC(C)=O)cc2)c2ccccn2)cc1`: the differentiation response is -7.94% (inactive).

`CC(CCc1ccccc1)NC(=O)/C=C/c1ccccc1` (stereo not given): the differentiation response is 0% (inactive).

Regarding `Cc1ccc2nc(NC3=NC(CC(=O)O)C(=O)N3)nc(C)c2c1` (stereo not given), the differentiation response is 9.04% (inactive).

Consider `O=C(NC(Nc1ccccn1)C(Cl)(Cl)Cl)c1ccccc1` (stereo not given), for which the differentiation response was -10.4% (inactive).

On to `NC(N)=N/N=C/c1cccc(Cl)c1Cl`, for which the differentiation response is -18.4% (inactive).

On to `COc1ccccc1C(=O)Oc1ccc2c(c1)O/C(=C\c1ccncc1)C2=O`, for which the differentiation response was 10.8% (inactive).
